High-throughput results: PubChem BioAssay, several laboratories
Shn3 inh set2 – inhibitors of Schnurri-3 3'UTR reporter in osteoblasts | Clone20 osteoblast Shn3 3'UTR firefly luciferase, 24 h | inhibition, % at 12.5 µM | hit rate 0.52% among 360,000 | AID 588674;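 active means mean inhibition of at least 75% with every replicate also reaching 75%; inconclusive means mean inhibition at least 75% but some replicate below; inactive means mean inhibition below 75%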
KKLEB cytotox – reduces viability of KKLEB cystic fibrosis airway cells | AID 602141 | KKLEB CF airway cells viability, ATPlite luminescence, overnight; active compounds read low; cells stimulated with P. aeruginosa culture filtrate | hit rate 0.36% among 360,000 | activity change (cytotoxicity), % at 5 µM;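 active means corrected activity change at or below -50% at 5 µM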
LGR2 inh – blocks bursicon-induced cAMP signaling via Drosophila LGR2 | HEK293 LGR2, CRE-luciferase, bursicon-stimulated, 4 h | AID 720647 | hit rate 0.35% among 380,000 | inhibition, % at 9.99 µM;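 active means drop in luminescence signal, shown as inhibition above about 50% in the replicate tests, limit read from the data, passing the limit was not always enough; inconclusive means probably only some replicates passing the limit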;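 further: agonist challenge used bursicon conditioned medium at about half maximal strength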
CF NFkB inh – inhibitors of cystic fibrosis induced NF-kB | AID 588850 | KKLEB NF-kB-GFP reporter, PAF-induced, GFP fluorescence overnight | hit rate 0.86% among 360,000 | inhibition, % at 5 µM;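 active means at least 50% inhibition at 5 µM, scaled per plate between neutral and stimulator controls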;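 further: PAF is a Pseudomonas aeruginosa culture filtrate used as stimulus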
EWS-Fli inh – blocks EWS/Fli oncoprotein-driven transcription. A673 NR0B1-luciferase reporter, viability-normalised. AID 651661. inhibition, % at 12.6 µM. hit rate 0.67% among 350,000;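 active means mean inhibition of at least 50% after viability correction, with every replicate also passing that limit; inconclusive means mean reaches 50% but only one of two replicates passes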;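 further: firefly luciferase signal divided by Alamar Blue viability fluorescence both relative to DMSO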
PAX8 reporter – PAX8 transcriptional activity inhibition. inhibition, % at 12.6 µM. RMG-I TPO-luciferase reporter, SteadyGlo, 24 h. hit rate 1.2% among 360,000;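 active means mean replicate inhibition at least 60% with every replicate also reaching 60%; inconclusive means only one of the two criteria is met; inactive means mean below 60% and not all replicates reaching 60%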;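 further: luciferase light reporting Pax8 driven TPO promoter activity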
Numbers stand for hits; 0 = inactive; ? = inconclusive; - = not tested or not shown. An excerpt weighted towards active compounds, which were near 2% of everything screened.

SMILES	Shn3 inh set2	KKLEB cytotox	LGR2 inh	CF NFkB inh	EWS-Fli inh	PAX8 reporter
COc1cc2nc(N3CCN(c4cc(C)ccc4C)CC3)nc(N)c2cc1OC	94	0	0	0	60	0
CCOc1cc(/C=N/NC(N)=S)cc(Br)c1OCc1ccccc1C	0	0	-	0	-	-
COc1ccc(-n2c(C)c([N+](=O)[O-])c3ccc(O)c(CN4CCCCC4)c32)cc1	0	0	-	73.3	-	0
COc1ccc(-n2nc(C(=O)Nc3ccc4c(c3)OCO4)c3c4ccccc4n(C)c3c2=O)cc1	-	0	-	0	-	0
Cc1ccc(S(=O)(=O)N2CC[C@@H]3[C@H](CO)N(C)c4ccc(-c5ccc(C#N)cc5)cc4[C@@H]32)cc1	-	-	0	-	0	80.0
C[C@H](CO)N1C[C@H](C)[C@H](CN(C)C(=O)NC2CCCCC2)Oc2c(NS(=O)(=O)c3ccc(F)cc3)cccc2C1=O	-	-	0	-	0	0
O=C(/C(=C/c1ccc(Cl)cc1)c1nc2ccccc2[nH]1)c1cccs1	88	-61	-	98	-	-
Cc1c(/N=C(\[O-])Nc2ccc(Br)cc2)sn[n+]1C	0	0	82	0	0	0
CCC(=O)NC(c1cc(Cl)c2cccnc2c1O)C(C)C (stereo unspecified)	0	0	0	0	0	0
CN1c2ccc(-c3ccc(F)cc3)cc2[C@H]2[C@H](CCN2S(=O)(=O)c2ccc(F)cc2)[C@@H]1CO	-	-	0	-	55	0
O=C(C[C@H]1CC[C@H]2[C@@H](COC[C@H](O)CN2S(=O)(=O)c2cccc(Cl)c2)O1)Nc1ccc(-c2ccccc2)cc1	-	-	0	-	0	0
Cc1[nH]n(-c2ccccc2)c(=O)c1N=Nc1ccccc1C(=O)O	0	0	0	0	0	0
Cc1ccc(-n2c(C)c([N+](=O)[O-])c3ccc(O)cc32)cc1	-	-	0	-	0	0
CC1=C(C(=O)OCc2ccc3c(c2)OCO3)C(c2ccccc2)NC(=O)N1 (stereo unspecified)	0	0	0	84.1	-	-
COc1ccc(C(C#N)=C2C=C(Cl)C(=NO)C=C2Cl)cc1	0	0	0	68	0	0
C[C@@H]1CCCCO[C@@H](CN(C)S(=O)(=O)c2ccc(F)cc2)[C@H](C)CN([C@@H](C)CO)C(=O)c2cc(NC(=O)Nc3ccc(C(F)(F)F)cc3)ccc2O1	-	-	0	-	0	0
Cc1noc(C)c1S(=O)(=O)Nc1ccc2c(c1)C(=O)N([C@H](C)CO)C[C@H](C)[C@@H](CN(C)C(=O)C1CCCCC1)OCCCC[C@H](C)O2	-	-	0	-	0	0
Cc1occc1C(=O)N/N=C/c1c(O)ccc2ccccc12	0	0	0	0	0	0
CC(C)N(CC(=O)Nc1ccc(Cl)cc1C(F)(F)F)C(=O)CCl	0	0	0	0	0	91.8
CC(C)NC(=O)N(C)C[C@@H]1Oc2ccc(NC(=O)C3CC3)cc2CC(=O)N([C@H](C)CO)C[C@@H]1C	-	-	0	-	0	0
COc1ccc(C(=O)Nc2nc3ccccc3s2)cc1	0	0	0	0	61	0
CC(C)NC(=O)Nc1ccc2c(c1)C(=O)N([C@H](C)CO)C[C@@H](C)[C@H](CN(C)S(=O)(=O)c1cccs1)OCCCC[C@@H](C)O2	-	-	0	-	0	0
COc1cc(OC)c2c(-c3cccc(-c4ccc(OC(F)(F)F)cc4)c3)cc(=O)oc2c1	0	0	0	0	0	0
COc1ccccc1S(=O)(=O)N(C)C[C@@H]1OCc2ccccc2-c2c(n(C)c3ccccc23)C(=O)N([C@H](C)CO)C[C@H]1C	-	-	0	-	0	0
CCOc1ccccc1Nc1cc(C)nc2ccccc12	92	0	0	0	0	0
SMILES	Shn3 inh set2	KKLEB cytotox	LGR2 inh	CF NFkB inh	EWS-Fli inh	PAX8 reporter
CC(C)[C@H](C)NC(=O)N(C)C[C@@H]1OCc2ccccc2-c2ccccc2C(=O)N([C@H](C)CO)C[C@@H]1C	-	-	0	-	0	0
C[C@@H]1CN([C@@H](C)CO)C(=O)c2cc(NC(=O)C3CC3)ccc2O[C@H]1CN(C)Cc1ccc(C(=O)Nc2ccccc2N)cc1	-	-	0	-	0	-
COc1ccc(C(C)(O)c2nc(-c3ccc(F)cc3OC)cs2)cc1 (stereo unspecified)	0	0	0	0	57.7	0
CCCC#Cc1cnc2c(c1)C(=O)N([C@H](C)CO)C[C@@H](C)[C@H](CN(C)C(=O)NC1CCCC1)O2	-	-	0	-	0	0
CCS(=O)(=O)Nc1ccc2c(c1)C(=O)N(C)[C@H]1CC[C@H](CC(=O)Nc3ccccc3)O[C@H]1CO2	-	-	0	-	0	0
COc1cccc(-c2ccc3c(c2)[C@H]2[C@H](CCN2S(=O)(=O)c2ccc(F)cc2)[C@@H](CO)N3C)c1	-	-	0	-	0	67
O=c1cc(-c2ccccc2)oc2c1ccc1ccccc12	-	-	0	-	0	-
COc1ccc(NC(=O)N(C)C[C@H]2Oc3ccc(NS(=O)(=O)c4cccs4)cc3C(=O)N([C@H](C)CO)C[C@H]2C)cc1	-	-	0	-	0	-
CC(C)n1cc(/C=C/c2cc[n+](C)cc2)c2ccccc21	0	0	0	0	0	83
Cc1cc[n+](CC(=O)c2ccc(NC(=O)c3ccccc3)cc2)c2ccccc12	0	0	-	0	0	79.6
N#C/C(=C\c1ccccc1C(F)(F)F)C(=O)Nc1ccccc1	0	0	0	0	0	0
COc1cc(C(=O)NC(=S)Nc2cccc(-c3cc4ccccc4oc3=O)c2)cc(OC)c1OC	0	0	-	0	-	-
O=[N+]([O-])c1ccc(C[n+]2cccc3c4ccccc4ccc32)cc1	0	0	0	0	0	0
O=C(OCCN1C(=O)c2cccc3c(N4CCOCC4)ccc(c23)C1=O)c1ccc(Cl)cc1	0	0	0	0	-	61
CCCNC(=O)COc1nc2ccccc2nc1N1CCOCC1	0	0	0	0	0	103.2
